# This is a sample that favours compounds with a hit; in the whole collection about 2.5% have one here.
# KLF5 inh – suppresses KLF5 promoter-driven expression. DLD-1 KLF5 promoter-luciferase reporter, luminescence. inhibition, % at 5 µM. actives 0.23% (n = 290,000);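 active means inhibition above a per-plate limit of that plate's mean compound inhibition plus 3 SD, cut at about 60% in these data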;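 further: 0% = DMSO wells and 100% = LY294002 at 200 µM; higher means less KLF5 promoter-driven luciferase light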
# 697 NFkB inh – lowers PMA/ionomycin-induced NF-kB signal in 697 B cells; 697 B-cell NF-kB luciferase reporter, 16 h; inhibition, % at 4 µM; actives 0.33% (n = 330,000); AID 435022; in the data active means inhibition above about 35%
# ANO1 activ – activates or potentiates the mouse TMEM16A chloride channel; HEK293 TMEM16A/YFP-H148Q/I152L, iodide quench fluorescence; stronger effect = lower value; B-score at 10 µM; actives 0.3% (n = 340,000);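 active means fluorescence-ratio B-score plate-corrected deviation score at least 3 library SD below zero, with starting fluorescence score within 5 deviations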;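 further: channel opened by trigger with iodide after compound preincubation; score built on the fluorescence ratio of max minus min over baseline; more negative score means more quench and so TMEM16A activation or potentiation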
# TMEM16A inh – inhibitors of mouse TMEM16A calcium-activated chloride channel | Q8BHY3 | HEK293 TMEM16A/YFP iodide influx fluorescence, ionomycin | normalized B-score (activity score, 25-100; higher = stronger inhibition) at 10 µM | actives 1.2% (n = 310,000);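 active means ratio plate-corrected score three or more library SD toward inhibition, starting fluorescence score within five deviations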;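 further: score derived from kinetic fluorescence span divided by baseline fluorescence per well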
# aSyn 5UTR inh – MLPCN primary screen, SNCA 5' untranslated region. alpha-synuclein 5'UTR reporter, inhibitor activity. inhibition, % (tested at 7.5 µM). actives 0.82% (n = 300,000). AID 1813; in the data active means inhibition above about 60%;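 further: H4 neuroglioblastoma cells stably carrying SNCA 5'UTR luciferase fusion; 0% = DMSO wells and 100% = positive control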
# Jurkat NFkB inh – inhibitors of the PMA/ionomycin-induced NF-kB reporter in Jurkat cells | inhibition, % at 4 µM | PMA/ionomycin-induced NF-kB luciferase reporter, luminescence | actives 0.53% (n = 330,000); in the data active means inhibition above about 50%
# 697 NFkB conf – inhibitors of the PMA/ionomycin-induced NF-kB reporter in 697 B cells, retest; shares compounds with 697 NFkB inh; 697 B-cell NF-kB luciferase, 16 h; inhibition, % at 4 µM; actives 35% (n = 2,000); AID 449746; in the data active means inhibition mostly above about 28%, no sharp cut-off; inactive means mostly below about 22%
# The depositor's hits bear a star; i = inactive; ? = inconclusive; / = no result shown.
SMILES,KLF5 inh,697 NFkB inh,ANO1 activ,TMEM16A inh,aSyn 5UTR inh,Jurkat NFkB inh,697 NFkB conf
Cc1ccc(-c2nc(C(=O)NCC3CCCO3)cc3c2[nH]c2ccccc23)cc1 (configuration not stated),-14.1,39.5*,i,i,-7.5,8.2,36.4*
CC1Oc2ccccc2C=C1/C=N/Nc1ccc(C(=O)O)cc1 (configuration not stated),-62.4,-350.5,i,i,-95.1,-126.0,-103.9
CCc1ccc(CN2CCCC(C(=O)N3CCCCC3)C2)cc1 (configuration not stated),-15.1,2.1,i,i,-6.6,19.0,/
CCN(c1ccccc1)S(=O)(=O)c1ccc2c(c1)N(C(C)=O)CCS2,-5.8,-28.7,i,i,16.5,3.2,/
O=C(Nc1cc(C(=O)N2CCCC2)ccc1N1CCCC1)c1ccccc1F,-42.2,43.8*,i,i,4.7,11.2,-5.0
O=C(COC(=O)c1ccc(F)cc1Cl)NC1CCS(=O)(=O)C1 (configuration not stated),/,7.5,i,/,/,7.8,/
Cc1ccc(C(=O)Nc2ncc3c(Cl)cccc3n2)cc1,-51.8,-255.9,i,i,64.5*,-77.1,-262.8
Cc1cccc(N(C(=O)C(F)(F)F)C(C(=O)NC2CCCCC2)c2cccs2)c1 (configuration not stated),-12.8,14.8,i,i,20.3,2.1,/
COc1cc(C2NC(=O)NC(C)=C2C(=O)OC(C)(C)C)ccc1OCC(=O)O (configuration not stated),-21.0,40.1*,i,i,18.5,1.5,10.2
Cc1ccc(Nc2ncc3c(=O)[nH][nH]c(=O)c3n2)cc1,/,/,i,/,/,/,/
COc1ccc(CCNC(=O)CN2c3cccc4cccc(c34)S2(=O)=O)cc1OC,7.6,-3.0,i,i,45.6,6.0,/
CCN(CC(N)=O)S(=O)(=O)c1ccc(F)cc1,-8.3,41.6*,i,i,12.5,-0.6,-7.1
COc1ccc(OC)c(S(=O)(=O)NCCS(=O)(=O)N2CCN(c3ccccc3)CC2)c1,5.3,4.4,i,i,4.9,-5.8,/
CCOC(=O)c1cc2cc(F)ccc2nc1C,4.9,15.8,i,i,-3.3,15.4,/
CC(C)COc1ccc(-c2nnc(-c3ccco3)o2)cc1,-163.0,-263.4,i,i,86.1*,-131.6,-138.6
CN(Cc1nccn1C)C(=O)c1ccc2nc(Cc3ccccc3F)oc2c1,-136.9,-66.6,i,i,-126.3,-59.5,/
COc1ccccc1Nc1nc(N)nc(CCl)n1,-24.5,8.4,i,i,-12.0,6.9,/
Cc1cc(C)cc(NC(=S)N(Cc2ccc(Cl)cc2)Cc2ccc(C(=O)O)cc2)c1,27.3,16.9,i,i,6.1,-3.3,/
Cn1c(=O)c2nc(SCc3ccccc3)n(C)c2n(C)c1=O,/,/,i,/,/,/,/
O=c1c(C=NCCCO)c(-c2ccccc2)[nH]n1-c1nc2ccccc2s1,6.1,37.0*,i,i,?,28.2,41.4*
COC(=O)C(Cc1ccccc1)NC(=O)CNC(=O)c1sc2ccccc2c1Cl (configuration not stated),-34.4,-7.0,i,i,-5.8,-18.6,/
CC1(C)CC2CC(C)(CN2S(=O)(=O)c2ccc(C(=O)Nc3ccc(S(=O)(=O)N4CCOCC4)cc3)cc2)C1 (configuration not stated),14.4,53.9*,i,i,-2.8,33.5,35.3*
COC(=O)c1c(-c2ccccc2)csc1NC(=O)c1c(-c2ccccc2)noc1C,35.1,i,i,i,65.4*,-43.7,i
CCCCn1c(N)c(N(CC(C)C)C(=O)c2cccc(S(=O)(=O)N3CCN(C)CC3)c2)c(=O)[nH]c1=O,/,14.7,i,i,-5.0,-1.4,/
CC(OC(=O)c1ccc(Cl)nc1)C(=O)N1CCc2ccccc21 (configuration not stated),/,-15.7,i,i,9.4,-15.6,/
COc1ccc(CNC(=O)C2CCCN(S(=O)(=O)c3c(C)noc3/C=C/N(C)C)C2)cc1 (configuration not stated),-17.5,-4.3,i,i,-5.6,-10.3,/
